This is an account of results in ChEMBL document CHEMBL1961873, “Compounds: GSK PKIS; Assays: Nanosyn kinase panel” (2012).

The target of assay [1] is Protein kinase C gamma type (Homo sapiens) (UniProt P05129). The note with it: at 1 µM.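 Also: each value is an averaged percent inhibition of the enzyme.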
The target in assay [2] is T1, Protein kinase C iota type (Homo sapiens) (UniProt P41743).
T1 sequence (whole entry): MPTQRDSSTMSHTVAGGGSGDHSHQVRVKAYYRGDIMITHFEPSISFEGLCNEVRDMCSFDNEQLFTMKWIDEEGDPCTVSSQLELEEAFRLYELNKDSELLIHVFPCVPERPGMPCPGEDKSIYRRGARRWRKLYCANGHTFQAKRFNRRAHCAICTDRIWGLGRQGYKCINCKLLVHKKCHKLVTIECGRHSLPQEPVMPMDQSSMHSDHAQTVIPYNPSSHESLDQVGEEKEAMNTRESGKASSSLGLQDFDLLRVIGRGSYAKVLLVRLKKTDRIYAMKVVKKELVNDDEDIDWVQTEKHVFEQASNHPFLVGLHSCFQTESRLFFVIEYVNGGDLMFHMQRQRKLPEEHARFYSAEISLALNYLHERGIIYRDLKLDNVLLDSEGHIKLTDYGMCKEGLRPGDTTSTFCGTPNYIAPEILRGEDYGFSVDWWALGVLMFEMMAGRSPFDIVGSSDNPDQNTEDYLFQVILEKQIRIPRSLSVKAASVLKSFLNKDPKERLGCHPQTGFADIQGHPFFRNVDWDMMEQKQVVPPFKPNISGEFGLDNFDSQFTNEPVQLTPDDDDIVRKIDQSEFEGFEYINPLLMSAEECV
As to conditions: at 0.1 µM.

The target in assay [3] is T1, Protein kinase C iota type (Homo sapiens). The note with it: at 1 µM.
The target in assay [4] is Protein kinase C theta type (Homo sapiens) (UniProt Q04759). As to conditions: at 0.1 µM.
Assay [5] shares this target. The note with it: at 1 µM.
In assay [6] the target is Protein kinase C beta type (Homo sapiens) (UniProt P05771). The note with it: at 0.1 µM.
Assay [7] has the same target. As to conditions: at 1 µM.
Assay [8] has as its target T2, Serine/threonine-protein kinase D1 (Homo sapiens) (UniProt Q15139).
T2 sequence (whole entry): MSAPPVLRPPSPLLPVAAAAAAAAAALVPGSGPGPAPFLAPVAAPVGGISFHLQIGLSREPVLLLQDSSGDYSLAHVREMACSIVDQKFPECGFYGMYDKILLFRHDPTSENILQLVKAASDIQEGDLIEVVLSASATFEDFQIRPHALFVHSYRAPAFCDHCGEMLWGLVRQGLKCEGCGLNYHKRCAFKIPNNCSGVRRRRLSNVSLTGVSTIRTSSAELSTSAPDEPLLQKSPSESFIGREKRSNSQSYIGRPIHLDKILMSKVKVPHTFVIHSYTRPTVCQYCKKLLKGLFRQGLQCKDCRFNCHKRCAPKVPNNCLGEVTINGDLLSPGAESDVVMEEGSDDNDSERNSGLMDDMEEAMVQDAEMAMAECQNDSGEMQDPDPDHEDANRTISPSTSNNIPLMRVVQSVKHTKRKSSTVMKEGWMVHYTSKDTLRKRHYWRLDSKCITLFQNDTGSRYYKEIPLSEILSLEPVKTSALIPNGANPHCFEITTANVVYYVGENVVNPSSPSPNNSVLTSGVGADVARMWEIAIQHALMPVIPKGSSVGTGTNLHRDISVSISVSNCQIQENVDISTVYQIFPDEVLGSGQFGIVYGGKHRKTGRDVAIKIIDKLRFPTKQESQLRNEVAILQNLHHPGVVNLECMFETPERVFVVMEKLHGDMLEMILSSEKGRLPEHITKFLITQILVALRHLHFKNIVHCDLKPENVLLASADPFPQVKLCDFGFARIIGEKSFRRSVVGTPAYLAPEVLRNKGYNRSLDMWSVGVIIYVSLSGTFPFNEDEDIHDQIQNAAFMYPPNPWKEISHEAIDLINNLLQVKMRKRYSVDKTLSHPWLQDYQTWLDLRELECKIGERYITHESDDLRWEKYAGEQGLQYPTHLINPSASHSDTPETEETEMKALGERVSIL
The note with it: at 0.1 µM.

The target in assay [9] is T2, Serine/threonine-protein kinase D1 (Homo sapiens). The note with it: at 1 µM.
For assay [10], the target named is T3, Serine/threonine-protein kinase D2 (Homo sapiens) (UniProt Q9BZL6).
T3 sequence (whole entry): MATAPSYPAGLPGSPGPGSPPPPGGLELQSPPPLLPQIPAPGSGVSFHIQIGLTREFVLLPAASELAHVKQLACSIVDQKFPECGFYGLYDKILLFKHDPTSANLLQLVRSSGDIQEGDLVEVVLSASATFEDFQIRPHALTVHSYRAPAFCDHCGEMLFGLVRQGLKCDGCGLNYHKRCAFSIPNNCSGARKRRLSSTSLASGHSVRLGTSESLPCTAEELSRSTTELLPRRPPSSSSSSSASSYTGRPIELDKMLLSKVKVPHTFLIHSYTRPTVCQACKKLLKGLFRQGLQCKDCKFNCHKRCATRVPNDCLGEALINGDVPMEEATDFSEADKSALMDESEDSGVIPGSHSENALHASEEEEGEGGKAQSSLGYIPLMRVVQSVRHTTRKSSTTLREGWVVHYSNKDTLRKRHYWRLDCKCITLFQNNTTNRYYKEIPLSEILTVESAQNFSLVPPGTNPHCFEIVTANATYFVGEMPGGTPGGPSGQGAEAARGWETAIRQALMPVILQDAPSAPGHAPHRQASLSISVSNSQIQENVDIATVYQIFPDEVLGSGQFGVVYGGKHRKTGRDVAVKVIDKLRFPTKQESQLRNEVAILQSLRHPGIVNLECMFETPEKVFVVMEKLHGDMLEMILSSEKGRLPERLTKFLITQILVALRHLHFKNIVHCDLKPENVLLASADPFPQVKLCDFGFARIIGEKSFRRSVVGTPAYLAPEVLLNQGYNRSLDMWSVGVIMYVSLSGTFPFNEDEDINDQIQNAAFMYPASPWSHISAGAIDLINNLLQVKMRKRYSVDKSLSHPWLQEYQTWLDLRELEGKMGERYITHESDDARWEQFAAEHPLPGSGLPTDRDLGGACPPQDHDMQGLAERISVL
As to conditions: at 0.1 µM.

Assay [11] deals with T3, Serine/threonine-protein kinase D2 (Homo sapiens). The note with it: at 1 µM.
Assay [12] concerns the target T4, Serine/threonine-protein kinase D3 (Homo sapiens) (UniProt O94806).
T4 sequence (whole entry): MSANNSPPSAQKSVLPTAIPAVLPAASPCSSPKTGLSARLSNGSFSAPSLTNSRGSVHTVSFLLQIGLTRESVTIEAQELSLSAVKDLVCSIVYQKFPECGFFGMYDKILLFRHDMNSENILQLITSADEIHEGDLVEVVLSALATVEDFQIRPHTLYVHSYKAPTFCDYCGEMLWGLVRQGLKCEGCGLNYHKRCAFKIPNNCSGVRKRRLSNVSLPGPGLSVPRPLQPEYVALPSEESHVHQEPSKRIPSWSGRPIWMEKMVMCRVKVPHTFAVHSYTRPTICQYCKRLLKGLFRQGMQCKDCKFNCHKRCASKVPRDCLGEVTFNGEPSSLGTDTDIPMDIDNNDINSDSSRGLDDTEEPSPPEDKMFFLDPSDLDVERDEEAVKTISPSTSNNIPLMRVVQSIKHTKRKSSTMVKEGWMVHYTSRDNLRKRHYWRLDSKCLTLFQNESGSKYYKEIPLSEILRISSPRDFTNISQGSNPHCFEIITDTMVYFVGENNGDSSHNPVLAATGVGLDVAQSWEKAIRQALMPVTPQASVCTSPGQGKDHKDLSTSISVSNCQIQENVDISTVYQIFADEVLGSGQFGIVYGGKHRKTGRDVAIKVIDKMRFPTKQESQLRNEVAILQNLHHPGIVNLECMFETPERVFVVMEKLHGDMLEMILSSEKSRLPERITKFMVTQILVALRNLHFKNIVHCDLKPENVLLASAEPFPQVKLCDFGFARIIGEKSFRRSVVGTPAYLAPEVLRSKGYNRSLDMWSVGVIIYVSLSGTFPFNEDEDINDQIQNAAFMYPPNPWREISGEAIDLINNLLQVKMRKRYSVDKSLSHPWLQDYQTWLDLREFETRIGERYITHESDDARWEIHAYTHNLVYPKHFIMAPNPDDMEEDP
As to conditions: at 0.1 µM.

Assay [13] concerns the target T4, Serine/threonine-protein kinase D3 (Homo sapiens). As to conditions: at 1 µM.
The target in assay [14] is T5, cGMP-dependent protein kinase 1 (Homo sapiens) (UniProt Q13976).
T5 sequence (whole entry): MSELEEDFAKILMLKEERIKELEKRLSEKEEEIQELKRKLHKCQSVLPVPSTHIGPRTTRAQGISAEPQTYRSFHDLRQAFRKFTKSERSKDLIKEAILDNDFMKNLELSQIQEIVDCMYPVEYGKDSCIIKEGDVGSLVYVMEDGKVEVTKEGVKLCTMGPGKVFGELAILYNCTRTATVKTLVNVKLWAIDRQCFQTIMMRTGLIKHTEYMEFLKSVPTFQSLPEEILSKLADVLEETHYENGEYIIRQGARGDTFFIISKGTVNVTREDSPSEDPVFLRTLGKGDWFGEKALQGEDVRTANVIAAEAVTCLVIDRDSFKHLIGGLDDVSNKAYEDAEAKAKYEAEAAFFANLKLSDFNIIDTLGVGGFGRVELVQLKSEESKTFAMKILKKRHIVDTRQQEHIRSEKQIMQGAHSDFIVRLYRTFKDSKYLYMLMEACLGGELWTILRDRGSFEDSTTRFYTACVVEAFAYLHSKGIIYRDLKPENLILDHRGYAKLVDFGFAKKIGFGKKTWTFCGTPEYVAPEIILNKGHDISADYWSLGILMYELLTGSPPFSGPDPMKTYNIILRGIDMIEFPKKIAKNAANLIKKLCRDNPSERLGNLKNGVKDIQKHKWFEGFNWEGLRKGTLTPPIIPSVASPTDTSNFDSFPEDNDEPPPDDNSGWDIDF
As to conditions: at 0.1 µM.

Assay [15] addresses T5, cGMP-dependent protein kinase 1 (Homo sapiens). The note with it: at 1 µM.
Assay [16] concerns the target T6, cGMP-dependent protein kinase 2 (Homo sapiens) (UniProt Q13237).
T6 sequence (whole entry): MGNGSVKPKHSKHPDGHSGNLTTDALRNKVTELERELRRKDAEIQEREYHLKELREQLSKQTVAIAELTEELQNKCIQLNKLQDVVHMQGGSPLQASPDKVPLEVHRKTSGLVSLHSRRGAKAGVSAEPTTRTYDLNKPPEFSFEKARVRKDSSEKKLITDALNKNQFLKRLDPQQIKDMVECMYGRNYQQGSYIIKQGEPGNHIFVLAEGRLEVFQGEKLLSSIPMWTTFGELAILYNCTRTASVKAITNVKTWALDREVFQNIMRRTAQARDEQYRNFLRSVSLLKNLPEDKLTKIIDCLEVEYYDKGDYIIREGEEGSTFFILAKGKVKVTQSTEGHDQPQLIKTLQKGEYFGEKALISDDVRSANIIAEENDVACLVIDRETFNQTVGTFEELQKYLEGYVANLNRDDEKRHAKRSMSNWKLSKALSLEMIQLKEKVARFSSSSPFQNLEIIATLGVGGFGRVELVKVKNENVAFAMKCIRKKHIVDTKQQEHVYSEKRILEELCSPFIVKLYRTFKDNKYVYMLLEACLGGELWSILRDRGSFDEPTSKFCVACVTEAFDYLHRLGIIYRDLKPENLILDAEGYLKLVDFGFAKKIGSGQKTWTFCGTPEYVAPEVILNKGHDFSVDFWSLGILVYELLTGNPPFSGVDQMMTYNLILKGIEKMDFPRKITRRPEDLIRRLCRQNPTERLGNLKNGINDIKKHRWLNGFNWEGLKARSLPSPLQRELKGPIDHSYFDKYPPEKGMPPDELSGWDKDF
As to conditions: at 0.1 µM.

Assay [17] has as its target T6, cGMP-dependent protein kinase 2 (Homo sapiens). The note with it: at 1 µM.
For assay [18], the target named is T7, cAMP-dependent protein kinase catalytic subunit PRKX (Homo sapiens) (UniProt P51817).
T7 sequence (whole entry): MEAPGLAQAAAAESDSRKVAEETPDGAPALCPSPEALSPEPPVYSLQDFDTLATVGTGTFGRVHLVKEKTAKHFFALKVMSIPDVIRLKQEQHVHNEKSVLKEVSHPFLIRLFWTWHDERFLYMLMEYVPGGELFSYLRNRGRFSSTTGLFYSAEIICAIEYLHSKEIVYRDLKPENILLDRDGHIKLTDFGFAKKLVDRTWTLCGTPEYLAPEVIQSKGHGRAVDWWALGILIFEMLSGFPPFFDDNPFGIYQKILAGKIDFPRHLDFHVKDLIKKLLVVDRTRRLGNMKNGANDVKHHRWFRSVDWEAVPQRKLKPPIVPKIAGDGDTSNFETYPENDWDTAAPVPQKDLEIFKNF
As to conditions: at 0.1 µM.

Assay [19] addresses T7, cAMP-dependent protein kinase catalytic subunit PRKX (Homo sapiens). The note with it: at 1 µM.
Assay [20] has as its target Rho-associated protein kinase 1 (Homo sapiens) (UniProt Q13464). As to conditions: at 0.1 µM.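 Also: values are mean percent inhibition of ROCK1.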

Chain of Protein kinase C theta type (Homo sapiens) (Q04759 whole entry, looked up): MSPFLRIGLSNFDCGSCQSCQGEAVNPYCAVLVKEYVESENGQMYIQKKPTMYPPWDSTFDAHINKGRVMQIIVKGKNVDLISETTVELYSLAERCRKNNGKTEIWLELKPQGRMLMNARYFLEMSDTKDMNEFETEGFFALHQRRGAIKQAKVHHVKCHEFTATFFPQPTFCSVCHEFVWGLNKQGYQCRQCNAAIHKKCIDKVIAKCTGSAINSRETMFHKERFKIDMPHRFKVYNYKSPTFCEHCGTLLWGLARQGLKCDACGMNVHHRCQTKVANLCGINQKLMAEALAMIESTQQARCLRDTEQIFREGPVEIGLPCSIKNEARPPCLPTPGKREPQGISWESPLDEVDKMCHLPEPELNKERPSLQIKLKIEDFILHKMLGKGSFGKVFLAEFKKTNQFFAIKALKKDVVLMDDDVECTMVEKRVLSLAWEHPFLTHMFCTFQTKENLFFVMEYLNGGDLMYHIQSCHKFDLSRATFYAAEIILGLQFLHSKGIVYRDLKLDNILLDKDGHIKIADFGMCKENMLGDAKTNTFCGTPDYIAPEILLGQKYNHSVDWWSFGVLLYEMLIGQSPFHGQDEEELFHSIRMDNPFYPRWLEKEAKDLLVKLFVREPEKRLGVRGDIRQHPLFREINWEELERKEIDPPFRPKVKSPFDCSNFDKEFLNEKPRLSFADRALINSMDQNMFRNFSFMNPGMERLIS
Chain of Protein kinase C beta type (Homo sapiens) (P05771 2-671 limits assumed): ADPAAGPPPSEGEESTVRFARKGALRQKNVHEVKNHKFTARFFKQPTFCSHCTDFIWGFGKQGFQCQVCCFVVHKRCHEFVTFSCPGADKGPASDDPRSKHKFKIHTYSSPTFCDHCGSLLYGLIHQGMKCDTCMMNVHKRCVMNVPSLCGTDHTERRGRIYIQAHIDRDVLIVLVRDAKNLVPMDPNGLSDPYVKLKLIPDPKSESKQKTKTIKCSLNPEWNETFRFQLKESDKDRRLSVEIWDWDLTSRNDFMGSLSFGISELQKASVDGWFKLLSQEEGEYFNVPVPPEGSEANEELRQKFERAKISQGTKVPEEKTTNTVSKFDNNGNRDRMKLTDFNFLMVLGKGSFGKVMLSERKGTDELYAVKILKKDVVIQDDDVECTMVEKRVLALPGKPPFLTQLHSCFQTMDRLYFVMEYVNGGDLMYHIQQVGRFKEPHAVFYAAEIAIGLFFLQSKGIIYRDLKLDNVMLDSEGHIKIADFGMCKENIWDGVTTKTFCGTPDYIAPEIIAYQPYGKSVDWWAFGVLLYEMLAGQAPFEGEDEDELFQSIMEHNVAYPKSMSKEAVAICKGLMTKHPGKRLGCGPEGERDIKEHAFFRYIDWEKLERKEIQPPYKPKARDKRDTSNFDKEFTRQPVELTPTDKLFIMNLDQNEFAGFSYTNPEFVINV
Chain of Rho-associated protein kinase 1 (Homo sapiens) (Q13464 2-1354 limits assumed): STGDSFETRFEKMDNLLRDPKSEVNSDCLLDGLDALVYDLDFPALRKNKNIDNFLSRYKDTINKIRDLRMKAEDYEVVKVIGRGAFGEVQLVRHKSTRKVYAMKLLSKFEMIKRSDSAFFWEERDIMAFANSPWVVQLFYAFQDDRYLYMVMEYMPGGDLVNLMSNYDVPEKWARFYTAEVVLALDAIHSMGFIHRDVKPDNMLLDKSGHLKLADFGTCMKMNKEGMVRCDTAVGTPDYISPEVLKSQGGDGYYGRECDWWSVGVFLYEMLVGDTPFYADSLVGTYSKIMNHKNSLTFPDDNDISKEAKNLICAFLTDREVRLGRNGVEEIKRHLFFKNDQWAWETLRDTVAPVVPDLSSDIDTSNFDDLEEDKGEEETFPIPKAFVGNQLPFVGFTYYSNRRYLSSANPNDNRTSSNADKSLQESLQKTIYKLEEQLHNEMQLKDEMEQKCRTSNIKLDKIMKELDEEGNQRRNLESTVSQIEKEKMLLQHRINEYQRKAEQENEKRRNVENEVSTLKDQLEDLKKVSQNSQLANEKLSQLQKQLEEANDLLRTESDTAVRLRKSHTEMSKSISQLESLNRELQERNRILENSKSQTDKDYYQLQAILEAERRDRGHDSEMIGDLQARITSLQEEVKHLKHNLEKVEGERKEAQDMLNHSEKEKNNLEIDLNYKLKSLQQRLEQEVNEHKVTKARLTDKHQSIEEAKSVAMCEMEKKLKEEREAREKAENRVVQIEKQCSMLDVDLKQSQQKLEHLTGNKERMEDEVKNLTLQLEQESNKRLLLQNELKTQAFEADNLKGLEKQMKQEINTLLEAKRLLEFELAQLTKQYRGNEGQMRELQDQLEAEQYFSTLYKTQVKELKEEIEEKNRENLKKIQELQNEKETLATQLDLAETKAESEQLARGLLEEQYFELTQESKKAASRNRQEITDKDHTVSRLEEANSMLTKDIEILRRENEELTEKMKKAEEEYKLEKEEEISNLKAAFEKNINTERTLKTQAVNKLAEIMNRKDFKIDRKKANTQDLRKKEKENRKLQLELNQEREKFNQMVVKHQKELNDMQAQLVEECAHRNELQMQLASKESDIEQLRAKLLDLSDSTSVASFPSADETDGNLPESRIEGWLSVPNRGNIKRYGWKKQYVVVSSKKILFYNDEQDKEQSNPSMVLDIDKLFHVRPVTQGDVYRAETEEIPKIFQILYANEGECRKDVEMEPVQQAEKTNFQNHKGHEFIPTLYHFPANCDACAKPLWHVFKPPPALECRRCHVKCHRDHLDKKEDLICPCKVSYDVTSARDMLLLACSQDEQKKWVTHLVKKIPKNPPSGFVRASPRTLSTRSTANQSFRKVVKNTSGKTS

As to `C/C(Nc1ccc(S(N)(=O)=O)cc1)=C1/C(=O)Nc2ccccc21`, the inhibition – broadly, the change of the read-out against control, counted positive when it falls – was 2.57% in [1]; -0.37% in [2]; 0.02% in assay [3]; -0.23% in assay [4]; 3.24% in [5]; -0.77% in assay [6]. Moreover, the inhibition was 1.28% in [7]; 0.51% in assay [8]; 15.9% in assay [9]; 0.69% in assay [10]; 11.3% in [11]; -0.08% in [12]. The inhibition in [13] stood at 9.13%; in assay [14], 0.96%; in [15], 3.66%; in assay [16] it was 0.21%; in assay [17] it was 8.25%; in assay [18] it was 1.97%. Besides, the results for the inhibition in [19] and in assay [20] were 4.84% and 2.38%, respectively.
Turning to `COc1ccc(C2=C(N3CCc4ccccc43)C(=O)NC2=O)cc1`, the inhibition was 3.73% in assay [1]; 2.04% in assay [2]; 2.17% in [3]; 2.55% in assay [4]; 5.71% in [5]; 1.22% in assay [6]. The inhibition turned out to be 3.96% in [7]; 4.69% in assay [8]; 9.24% in assay [9]; 5.06% in [10]; 7.9% in assay [11]; 4.84% in assay [12]. Further, the inhibition in [13] was 8.41%; in [14] it was 1.67%; in assay [15], 6.23%; in assay [16], 1.42%; in assay [17], 4.94%; in [18], 2.47%. Also, the inhibition is 2.49% in assay [19] and 0.56% in assay [20].
